This note sets out measurements from PubChem BioAssay (NCI).

Holding throughout (assay): NCI-60 one-dose screen, 48 h (100 = growth as untreated, 0 = no growth, -100 = all killed)
One assay relates to NCI-H23 lung. As to conditions: 10 µM unless noted.
A further assay deals with NCI-H226 lung. As to conditions: 10 µM unless noted.
Another assay concerns NCI-H322M lung. The following applies: 10 µM unless noted.
A further assay relates to HOP-62 NSCLC. As to conditions: 10 µM unless noted.
The test system of the next assay is HOP-92 NSCLC. As to conditions: 10 µM.
The test system of a further assay is NCI-H522 lung. The following applies: 10 µM unless noted.
A further assay has as its system A549/ATCC NSCLC. The following applies: 10 µM unless noted.
The test system of a further assay is 786-0 renal. The following applies: 10 µM unless noted.
A further assay relates to COLO 205 colon. The following applies: 10 µM unless noted.
For another assay, the system named is DU-145 prostate. As to conditions: 10 µM unless noted.
The test system of the next assay is K-562 leukemia. As to conditions: 10 µM unless noted.
The subject of a further assay is MALME-3M melanoma. The following applies: 10 µM unless noted.
The test system of another assay is MDA-MB-231 breast. The following applies: 10 µM unless noted.
The next assay has as its system RXF 393 renal. As to conditions: 10 µM unless noted.
The next assay deals with SF-268 CNS. As to conditions: 10 µM unless noted.
Another assay deals with SF-295 CNS. The following applies: 10 µM unless noted.
A further assay deals with UACC-257 melanoma. As to conditions: 10 µM unless noted.
The next assay deals with M14 melanoma. As to conditions: 10 µM unless noted.
Another assay relates to HCT-15 colon. The following applies: 10 µM unless noted.
The subject of a further assay is SF-539 CNS. The following applies: 10 µM unless noted.

Compounds without any hit were thinned out: in the full panel of roughly 83,000, 20% have a hit.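 Interpretation: 100, growth as untreated; towards 0, rising growth inhibition; 0, no net growth; 0 to -100, cell death. Compounds scoring below 10 were considered active.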 Activity calls are given as the source filed them.

For the molecule `CN1CCN(c2ccc([N+](=O)[O-])c3no[n+]([O-])c23)CC1`, the growth with NCI-H23 lung is -24.1% (active); in the assay with NCI-H226 lung, -71.9% (active); in the assay on NCI-H322M lung, -24.2% (active); in the assay on HOP-62 NSCLC it was -98.3% (active); with HOP-92 NSCLC, -23.1% (active); with NCI-H522 lung it was -92.1% (active). The growth was -48.7% (active) with A549/ATCC NSCLC; -78.6% (active) in the assay with 786-0 renal; -83.3% (active) with COLO 205 colon; -27.4% (active) with DU-145 prostate; -18.4% (active) with K-562 leukemia; -78.8% (active) in the assay on MALME-3M melanoma. In addition, the growth in the assay on MDA-MB-231 breast was -32.1% (active); in the assay on RXF 393 renal, -92.8% (active); in the assay with SF-268 CNS it was -41.4% (active); in the assay with SF-295 CNS it was -52% (active); in the assay on UACC-257 melanoma it was -95.6% (active); in the assay with M14 melanoma, -65.2% (active). Also, the growth in the assay on HCT-15 colon is -56.3% (active).

Take `CO[C@H](/C(C)=C/C=C/C(C)=C/c1coc(C)n1)[C@H](C)[C@H]1C[C@@H](O)[C@@]2(C)O[C@H]2/C=C/[C@@H](C)[C@@H]2C[C@@H](CC(=O)O2)C[C@H]2O[C@@H]2C(=O)O1`: the growth in the assay with NCI-H23 lung was 24.4% (inactive); in the assay on NCI-H226 lung, 34.8% (inactive); with NCI-H322M lung it was 42.9% (inactive); in the assay on HOP-62 NSCLC it was 11.1% (inactive); in the assay on NCI-H522 lung it was -33.1% (active); in the assay with A549/ATCC NSCLC it was 42.9% (inactive). Further, the growth is 15.6% (inactive) with 786-0 renal; -28.7% (active) in the assay on COLO 205 colon; -18.9% (active) with DU-145 prostate; -31.6% (active) with K-562 leukemia; 15.2% (inactive) in the assay on MALME-3M melanoma; 25.9% (inactive) with MDA-MB-231 breast. Further, the growth is 13.7% (inactive) with RXF 393 renal; 32.5% (inactive) in the assay with SF-268 CNS; -13.3% (active) with SF-295 CNS; -19.2% (active) with SF-539 CNS; 19.1% (inactive) in the assay with UACC-257 melanoma; -0.709% (active) in the assay with M14 melanoma. For the same molecule, the growth with HCT-15 colon is -31% (active).

In the case of `CC[C@](O)(C(=O)O)c1cc2n(c(=O)c1CO)Cc1cc3ccccc3nc1-2`, the growth in the assay on NCI-H23 lung was -22.8% (active); in the assay on NCI-H226 lung it was -27.8% (active); with NCI-H322M lung it was -5.59% (active); with HOP-62 NSCLC it was 1.05% (active); in the assay on HOP-92 NSCLC, -39% (active); in the assay on NCI-H522 lung, -50.6% (active). Besides, the growth in the assay on A549/ATCC NSCLC is -5.92% (active); with 786-0 renal it was -21.9% (active); in the assay on COLO 205 colon, -20.7% (active); in the assay with DU-145 prostate it was -30.7% (active); with K-562 leukemia it was -27.9% (active); with MALME-3M melanoma it was -38.2% (active). Further, the growth in the assay with MDA-MB-231 breast is 34.5% (inactive); in the assay on RXF 393 renal, 9.87% (active); in the assay with SF-268 CNS it was 8.53% (active); with SF-295 CNS it was -13.2% (active); with SF-539 CNS it was -48.2% (active); in the assay on UACC-257 melanoma it was 0.116% (active). Moreover, the growth was -26.5% (active) with M14 melanoma and -5.77% (active) with HCT-15 colon.

Take `COC1=C(C)C(=O)C2=C(C1=O)C(CO)N1C(C#N)C3CC4C(C1C2N1CCOC41)N3C` (configuration not stated): the growth in the assay with NCI-H23 lung was -45.1% (active); in the assay with NCI-H226 lung, -14.5% (active); in the assay on NCI-H322M lung, -23.7% (active); with HOP-62 NSCLC, -42% (active); in the assay with NCI-H522 lung it was -83.2% (active); in the assay with A549/ATCC NSCLC, -3.64% (active). The growth with 786-0 renal is -21.9% (active); with COLO 205 colon it was -74.5% (active); in the assay on DU-145 prostate, 1.67% (active); with K-562 leukemia it was -45.3% (active); in the assay with MALME-3M melanoma it was -97.4% (active); in the assay on MDA-MB-231 breast it was -11.9% (active). The growth in the assay on RXF 393 renal was -88.9% (active); with SF-268 CNS, -13.6% (active); in the assay on SF-295 CNS, -29.7% (active); in the assay with SF-539 CNS, -60.3% (active); in the assay with UACC-257 melanoma it was 2.61% (active); with M14 melanoma, -85.9% (active). Moreover, in the assay on HCT-15 colon, the growth is -29.8% (active).
